Results on 37 compounds are retold here after PubChem BioAssay (Tox21).

Where “and” joins values, the source holds several entries; their conditions need not be identical. Identical values can stand only once. Records with an inconclusive call do not appear. A call without a number means that no potency is given here. Calls of active or inactive are those of the source. Calls come from the whole dose curve; as a rule, active = well fitted curve in the direction sought with a large enough effect in the repeat runs; inconclusive = weak or mixed curves; inactive = no such curve, though single readings can be large; an effect the other way counts as inactive or inconclusive.
Note: nearly all actives have a fitted effect of over 50% in size.

Sequence of Voltage-gated inwardly rectifying potassium channel KCNH2 (Homo sapiens) (Q12809 whole entry, looked up): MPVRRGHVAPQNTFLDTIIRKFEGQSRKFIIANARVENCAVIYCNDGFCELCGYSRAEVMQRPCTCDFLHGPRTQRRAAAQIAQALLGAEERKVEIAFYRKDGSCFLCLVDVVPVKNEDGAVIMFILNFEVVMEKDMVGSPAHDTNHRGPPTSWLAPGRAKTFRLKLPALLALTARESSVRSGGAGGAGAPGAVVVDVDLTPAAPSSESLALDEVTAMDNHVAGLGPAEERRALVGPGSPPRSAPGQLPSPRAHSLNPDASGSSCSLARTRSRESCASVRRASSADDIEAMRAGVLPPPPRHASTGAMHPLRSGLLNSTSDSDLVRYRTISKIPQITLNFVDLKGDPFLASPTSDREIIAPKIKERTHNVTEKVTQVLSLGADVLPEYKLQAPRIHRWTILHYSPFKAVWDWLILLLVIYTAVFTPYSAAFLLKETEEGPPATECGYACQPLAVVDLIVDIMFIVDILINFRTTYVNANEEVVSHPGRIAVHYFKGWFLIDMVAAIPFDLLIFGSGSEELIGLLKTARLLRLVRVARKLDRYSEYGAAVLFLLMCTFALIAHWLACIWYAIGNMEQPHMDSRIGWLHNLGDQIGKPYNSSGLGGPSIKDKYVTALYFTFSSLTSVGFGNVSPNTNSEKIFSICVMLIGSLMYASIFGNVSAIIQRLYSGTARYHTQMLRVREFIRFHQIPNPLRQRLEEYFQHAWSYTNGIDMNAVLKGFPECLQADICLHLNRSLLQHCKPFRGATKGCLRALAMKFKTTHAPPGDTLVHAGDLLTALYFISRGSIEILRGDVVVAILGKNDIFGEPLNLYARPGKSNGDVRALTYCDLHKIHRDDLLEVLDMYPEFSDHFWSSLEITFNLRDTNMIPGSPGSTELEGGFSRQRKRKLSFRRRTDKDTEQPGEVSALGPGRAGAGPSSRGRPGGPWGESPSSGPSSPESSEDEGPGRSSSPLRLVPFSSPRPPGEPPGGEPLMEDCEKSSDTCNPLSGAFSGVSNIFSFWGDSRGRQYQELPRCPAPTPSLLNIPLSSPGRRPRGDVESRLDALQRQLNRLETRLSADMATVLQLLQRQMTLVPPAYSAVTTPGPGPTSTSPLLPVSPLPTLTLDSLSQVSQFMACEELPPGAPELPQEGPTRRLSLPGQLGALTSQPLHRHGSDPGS
Sequence of Cytochrome P450 3A4 (Homo sapiens) (P08684 whole entry, looked up): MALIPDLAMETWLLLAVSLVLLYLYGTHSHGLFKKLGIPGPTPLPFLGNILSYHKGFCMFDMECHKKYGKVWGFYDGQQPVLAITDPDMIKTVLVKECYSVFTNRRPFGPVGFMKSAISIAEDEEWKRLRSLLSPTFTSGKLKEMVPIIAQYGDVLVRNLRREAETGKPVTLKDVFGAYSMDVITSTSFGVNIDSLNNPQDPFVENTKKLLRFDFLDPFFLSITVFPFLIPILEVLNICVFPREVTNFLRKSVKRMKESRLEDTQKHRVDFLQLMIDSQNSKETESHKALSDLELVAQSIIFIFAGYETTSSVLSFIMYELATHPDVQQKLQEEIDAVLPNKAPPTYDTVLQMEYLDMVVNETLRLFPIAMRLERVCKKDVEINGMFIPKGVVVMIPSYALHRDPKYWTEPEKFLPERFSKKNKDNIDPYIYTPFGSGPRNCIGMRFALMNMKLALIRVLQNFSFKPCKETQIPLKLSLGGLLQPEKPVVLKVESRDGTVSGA

The first test addresses Voltage-gated inwardly rectifying potassium channel KCNH2 (Homo sapiens) (UniProt Q12809). Briefly: Human Ether-a-go-go-Related Gene (hERG) channel small molecule antagonists: fluorescence cell-based qHTS assay (AID 1671200). Note: potency is the fitted concentration of half-maximal effect. Conditions: hERG-U2OS cells, FluxOR thallium flux fluorescence; series mostly up to 76.8 µM. In a few lines: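 U2OS cells expressing the channel were plated at 1000 cells/well, incubated overnight at 37 C, then loaded with FluxOR II thallium-sensitive dye for 1 h at room temperature in the dark, with a further 10 min at room temperature before stimulation.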
Consider `Nc1ccccc1N`, for which the Potency entry was “inactive”.
For `Brc1cc(Oc2cc(Br)c(Br)c(Br)c2Br)c(Br)c(Br)c1Br`, the Potency entry was “inactive”.
As to `Nc1ccc(S(=O)(=O)Nc2cnc3ccccc3n2)cc1`, the Potency result is “inactive”.
With `c1ccc2cc(Nc3ccc(Nc4ccc5ccccc5c4)cc3)ccc2c1`, the Potency result was “inactive”.
In the case of `C[C@]12CC[C@H]3[C@@H](CCC4=CC(=O)CC[C@@]43C)[C@@H]1CC[C@@H]2C(=O)CO`, the Potency entry was “inactive”.
Regarding `O=C1c2cccc(O)c2C(=O)c2c(O)cccc21`, the Potency entry is “inactive”.
In the case of `CC(C)CC(C)(O)C#CC(C)(O)CC(C)C` (centres undefined), the Potency result was “inactive”.
In the case of `Cn1cnc([N+](=O)[O-])c1Sc1ncnc2nc[nH]c12`, the Potency result was “inactive”.
As to `Oc1ccc(O)cc1`, the Potency result is “inactive”.
`OC(CCl)CCl`: the Potency entry is “inactive”.
Same read-out and setting: with `CCC(C)OC(=O)c1ccc(O)cc1` (centres undefined) the entry was “inactive”; with `COc1cccc2c1C(=O)c1c(O)c3c(c(O)c1C2=O)C[C@@](O)(C(=O)CO)C[C@@H]3O[C@H]1C[C@H](N)[C@H](O)[C@H](C)O1`, “inactive”; with `O=C(/C=C/C=C/c1ccc2c(c1)OCO2)N1CCCCC1`, “inactive”.
In the case of `O=P(O)(O)O`, the Potency entry was “inactive”.
Still for that read-out and setting: with `O=C=Nc1ccc(Cc2ccc(N=C=O)cc2)cc1` the entry was “inactive”; with `Cc1ccc(C(=O)c2cc(O)c(O)c([N+](=O)[O-])c2)cc1`, “inactive”.
The same measure, in the same setting: under `COC(=O)C1=C(C)NC(C)=C(C(=O)OCCN(C)Cc2ccccc2)C1c1cccc([N+](=O)[O-])c1` (centres undefined) stands 10.9 µM (active) and 8.49 µM (active); under `COc1ccc(OC)c(C(O)CNC(=O)CN)c1` (centres undefined), “inactive”.
`Nc1ncn([C@@H]2O[C@H](CO)[C@@H](O)[C@H]2O)c(=O)n1`: the Potency entry is “inactive”.
In the case of `COC(=O)CCC(=O)OC`, the Potency entry is “inactive”.
For `CCCC(=O)O`, the Potency entry is “inactive”.
Take `CC(C)(C)NC(=O)[C@H]1CC[C@H]2[C@@H]3CC[C@H]4NC(=O)C=C[C@]4(C)[C@H]3CC[C@]12C`: the Potency result is “inactive”.
With `C#C[C@]1(O)CC[C@H]2[C@@H]3CCC4=Cc5oncc5C[C@]4(C)[C@H]3CC[C@@]21C`, the Potency result is “inactive”.
On to `CC(C)=CCC/C(C)=C\CO`, for which the Potency entry is “inactive”.
Consider `COc1cc([C@@H]2c3cc4c(cc3[C@H](O)[C@H]3COC(=O)[C@H]23)OCO4)cc(OC)c1OC`, for which the Potency result is “inactive”.
Turning to `O=c1oc(=O)c2cc3c(=O)oc(=O)c3cc12`, the Potency result was “inactive”.
On the same count and under the same terms, with `O=[N+]([O-])c1ccc2c(c1)Cc1ccccc1-2` the entry was “inactive”; with `Cc1ccc(C)c(O)c1C`, “inactive”; with `CCCCCCCCCCCO`, “inactive”.
Regarding `CCCCOCCOCCOCCO`, the Potency result was “inactive”.
The same measure, in the same setting: with `CC(C)=CCCC(C)CCO` (centres undefined) the entry was “inactive”; with `CN(C)c1nc(N(C)C)nc(N(C)C)n1`, “inactive”.
Take `CCC(C)c1ccccc1O` (centres undefined): the Potency result is “inactive”.
For the compound `O=C(c1ccc(OCCN2CCCCC2)cc1)c1c(-c2ccc(O)cc2)sc2cc(O)ccc12`, the Potency was 21.9 µM (active) and 43.6 µM (active).
`CC(CCC(=O)O)(c1ccc(O)cc1)c1ccc(O)cc1`: the Potency entry is “inactive”.

The target of a further test is Cytochrome P450 3A4 (Homo sapiens) (UniProt P08684). Briefly: Cytochrome P450 Family 3 Subfamily A Member 4 (CYP3A4) small molecule antagonists: luciferase reporter qHTS assay (AID 1671201). Conditions: P450-Glo CYP3A4 enzyme, luciferin luminescence, 1 h; series mostly up to 115 µM. In a few lines:
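P450-Glo CYP3A4 system with proluciferin substrate; compounds preincubated 10 min RT with enzyme-substrate mix, then NADPH regeneration added for 1 h RT. Detection reagent 20 min, luminescence read as relative luminescence units.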
In the case of `Brc1cc(Oc2cc(Br)c(Br)c(Br)c2Br)c(Br)c(Br)c1Br`, the Potency entry was “inactive”.
Regarding `C[C@]12CC[C@H]3[C@@H](CCC4=CC(=O)CC[C@@]43C)[C@@H]1CC[C@@H]2C(=O)CO`, the Potency result was “inactive”.
Consider `O=C1c2cccc(O)c2C(=O)c2c(O)cccc21`, for which the Potency entry was “inactive”.
Consider `c1ccc2c(c1)Oc1ccccc1S2`, for which the Potency result was “inactive”.
On the same count and under the same terms, with `COC(=O)CCC(=O)OC` the entry was “inactive”; with `CCCC(=O)O`, “inactive”; with `Cc1[nH]c(=O)c(C#N)cc1-c1ccncc1`, “inactive”.
With `Cc1ccc(C)c(O)c1C`, the Potency entry was “inactive”.
On to `CCC(C)c1ccccc1O` (centres undefined), for which the Potency entry was “inactive”.
